Data taken from the supplement of paper PMC10849652.
Of roughly 7,900 targets only a part is listed; those with a hit were picked by preference. About 0.6% of all pairs of compound and target were hits.

What follows are targets tested with CO[C@H]1C[C@@H]2CC[C@@H](C)[C@@](O)(O2)C(=O)C(=O)N2CCCC[C@H]2C(=O)O[C@H]([C@H](C)C[C@@H]2CC[C@H](n3cnnn3)[C@H](OC)C2)CC(=O)[C@H](C)/C=C(\C)[C@@H](O)[C@@H](OC)C(=O)[C@H](C)C[C@H](C)/C=C/C=C/C=C/1C [zotarolimus] (assay: log2 fold change, soluble protein after heating vs DMSO (PISA); higher = thermal stabilisation; K562 cells, 10 uM, 30 min; active = over 0.2 and 3.5 SD of the protein, either way, in both replicates (recomputed)).
Summary of the method: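 K562 cells at 2×10^6 cells/mL were treated with 10 μM compound for 30 min. Aliquots were heated for 3 min across 48°C-58°C, pooled, and extracted in PBS with 0.5% NP-40 at 4°C; soluble protein was the supernatant after 21,000xg for 90 min. Soluble protein was quantified by TMTpro 16plex LC-MS/MS with channel sums equalised, and reported as log2 fold change in thermal stability against DMSO controls, with values from duplicates.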

UniProt Q96P47, sequence (Q96P47 whole entry, looked up): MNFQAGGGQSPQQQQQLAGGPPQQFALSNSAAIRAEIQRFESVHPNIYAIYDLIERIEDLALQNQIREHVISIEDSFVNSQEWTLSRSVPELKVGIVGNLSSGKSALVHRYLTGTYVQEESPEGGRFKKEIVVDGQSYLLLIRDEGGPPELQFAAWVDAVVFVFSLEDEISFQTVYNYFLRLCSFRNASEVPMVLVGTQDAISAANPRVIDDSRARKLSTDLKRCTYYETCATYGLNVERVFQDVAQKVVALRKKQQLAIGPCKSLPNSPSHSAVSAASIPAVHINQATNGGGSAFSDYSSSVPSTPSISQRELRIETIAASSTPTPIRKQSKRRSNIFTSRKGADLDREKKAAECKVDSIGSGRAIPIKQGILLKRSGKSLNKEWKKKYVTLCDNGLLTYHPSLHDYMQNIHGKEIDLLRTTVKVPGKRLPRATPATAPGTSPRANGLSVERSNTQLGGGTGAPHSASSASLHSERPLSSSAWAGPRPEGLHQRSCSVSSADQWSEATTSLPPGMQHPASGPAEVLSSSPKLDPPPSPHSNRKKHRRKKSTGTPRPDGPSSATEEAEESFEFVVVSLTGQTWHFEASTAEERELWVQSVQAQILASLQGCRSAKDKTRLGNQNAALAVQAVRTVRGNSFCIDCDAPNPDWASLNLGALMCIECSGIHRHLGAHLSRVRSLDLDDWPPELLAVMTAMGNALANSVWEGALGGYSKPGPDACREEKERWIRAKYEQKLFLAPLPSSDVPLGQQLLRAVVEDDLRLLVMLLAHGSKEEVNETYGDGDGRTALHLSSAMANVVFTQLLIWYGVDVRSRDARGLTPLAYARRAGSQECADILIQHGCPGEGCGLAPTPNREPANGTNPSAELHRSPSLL
UniProt O15254, sequence (O15254 whole entry, looked up): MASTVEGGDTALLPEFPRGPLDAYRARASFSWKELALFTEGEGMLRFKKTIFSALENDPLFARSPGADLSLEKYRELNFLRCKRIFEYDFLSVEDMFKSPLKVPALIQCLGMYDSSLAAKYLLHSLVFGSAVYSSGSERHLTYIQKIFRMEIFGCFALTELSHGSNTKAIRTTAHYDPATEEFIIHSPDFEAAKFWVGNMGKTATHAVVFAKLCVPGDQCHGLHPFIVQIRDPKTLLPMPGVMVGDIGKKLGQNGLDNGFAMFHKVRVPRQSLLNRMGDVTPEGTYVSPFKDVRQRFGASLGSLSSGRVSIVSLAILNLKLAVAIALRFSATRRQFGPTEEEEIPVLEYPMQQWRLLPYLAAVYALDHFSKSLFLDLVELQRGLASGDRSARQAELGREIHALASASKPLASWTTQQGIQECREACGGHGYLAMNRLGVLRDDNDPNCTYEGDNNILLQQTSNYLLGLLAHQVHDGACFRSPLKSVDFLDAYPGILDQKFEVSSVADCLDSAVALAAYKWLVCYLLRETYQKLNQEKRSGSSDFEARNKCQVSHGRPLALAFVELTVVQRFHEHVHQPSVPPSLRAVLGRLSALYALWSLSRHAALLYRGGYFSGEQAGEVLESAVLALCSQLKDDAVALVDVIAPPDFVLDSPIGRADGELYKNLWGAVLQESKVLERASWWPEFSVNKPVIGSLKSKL
UniProt Q14137, sequence (Q14137 whole entry, looked up): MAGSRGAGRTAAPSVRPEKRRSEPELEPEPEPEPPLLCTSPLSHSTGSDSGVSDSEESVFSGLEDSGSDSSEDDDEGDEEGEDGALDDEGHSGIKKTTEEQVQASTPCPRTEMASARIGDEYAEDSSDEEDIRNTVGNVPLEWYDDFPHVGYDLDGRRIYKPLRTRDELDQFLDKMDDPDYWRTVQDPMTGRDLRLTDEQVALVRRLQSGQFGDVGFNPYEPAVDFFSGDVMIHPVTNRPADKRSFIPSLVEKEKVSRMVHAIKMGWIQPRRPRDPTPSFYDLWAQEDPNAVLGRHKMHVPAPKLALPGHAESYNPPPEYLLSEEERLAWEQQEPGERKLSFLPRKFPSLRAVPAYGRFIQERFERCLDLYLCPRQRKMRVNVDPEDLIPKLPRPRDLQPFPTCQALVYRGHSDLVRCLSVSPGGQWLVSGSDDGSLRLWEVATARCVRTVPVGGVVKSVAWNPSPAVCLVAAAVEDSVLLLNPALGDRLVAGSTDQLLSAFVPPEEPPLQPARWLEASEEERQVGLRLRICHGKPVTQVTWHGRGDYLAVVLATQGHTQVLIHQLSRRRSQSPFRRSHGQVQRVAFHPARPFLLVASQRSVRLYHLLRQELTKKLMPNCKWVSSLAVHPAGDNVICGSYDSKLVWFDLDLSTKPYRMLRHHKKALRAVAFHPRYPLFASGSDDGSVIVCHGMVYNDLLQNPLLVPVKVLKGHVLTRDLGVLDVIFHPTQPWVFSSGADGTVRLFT
UniProt Q16864, sequence (Q16864 whole entry, looked up): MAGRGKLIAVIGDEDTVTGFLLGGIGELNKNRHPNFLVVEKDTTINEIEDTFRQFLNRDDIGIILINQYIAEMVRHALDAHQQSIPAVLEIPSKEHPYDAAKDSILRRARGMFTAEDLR
UniProt Q9UKG1, sequence (Q9UKG1 whole entry, looked up): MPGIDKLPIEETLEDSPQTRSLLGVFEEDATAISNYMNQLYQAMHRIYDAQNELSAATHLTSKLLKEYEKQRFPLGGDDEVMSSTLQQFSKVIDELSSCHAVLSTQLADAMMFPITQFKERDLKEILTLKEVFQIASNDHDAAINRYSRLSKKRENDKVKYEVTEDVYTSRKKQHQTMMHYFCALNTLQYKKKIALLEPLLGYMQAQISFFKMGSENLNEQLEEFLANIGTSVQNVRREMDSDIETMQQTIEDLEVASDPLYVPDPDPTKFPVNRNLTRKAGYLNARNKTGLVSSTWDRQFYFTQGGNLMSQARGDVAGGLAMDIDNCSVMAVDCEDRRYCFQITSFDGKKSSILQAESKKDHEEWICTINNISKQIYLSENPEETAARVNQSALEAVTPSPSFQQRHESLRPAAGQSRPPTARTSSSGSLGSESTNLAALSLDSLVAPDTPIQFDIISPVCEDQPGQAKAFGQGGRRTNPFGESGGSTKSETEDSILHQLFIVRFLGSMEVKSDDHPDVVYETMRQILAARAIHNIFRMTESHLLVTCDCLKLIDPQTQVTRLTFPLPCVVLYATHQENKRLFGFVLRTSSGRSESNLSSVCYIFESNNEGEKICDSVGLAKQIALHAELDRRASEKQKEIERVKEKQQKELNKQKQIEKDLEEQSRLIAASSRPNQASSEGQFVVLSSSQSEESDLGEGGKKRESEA
UniProt Q2TAA5, sequence (Q2TAA5 whole entry, looked up): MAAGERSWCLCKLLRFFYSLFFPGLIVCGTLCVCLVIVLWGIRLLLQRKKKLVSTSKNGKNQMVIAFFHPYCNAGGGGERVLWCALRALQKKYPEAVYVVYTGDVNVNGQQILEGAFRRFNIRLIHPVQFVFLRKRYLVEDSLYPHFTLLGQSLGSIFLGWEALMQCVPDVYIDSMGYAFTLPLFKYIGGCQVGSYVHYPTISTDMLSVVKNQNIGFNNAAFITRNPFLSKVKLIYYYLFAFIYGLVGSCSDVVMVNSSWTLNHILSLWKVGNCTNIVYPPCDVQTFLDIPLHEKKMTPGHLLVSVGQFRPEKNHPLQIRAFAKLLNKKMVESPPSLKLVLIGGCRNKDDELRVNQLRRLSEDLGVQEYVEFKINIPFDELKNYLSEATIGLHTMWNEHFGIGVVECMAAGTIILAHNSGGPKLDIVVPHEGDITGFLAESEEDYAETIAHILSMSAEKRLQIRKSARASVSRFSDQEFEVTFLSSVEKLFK
UniProt Q9H845, sequence (Q9H845 whole entry, looked up): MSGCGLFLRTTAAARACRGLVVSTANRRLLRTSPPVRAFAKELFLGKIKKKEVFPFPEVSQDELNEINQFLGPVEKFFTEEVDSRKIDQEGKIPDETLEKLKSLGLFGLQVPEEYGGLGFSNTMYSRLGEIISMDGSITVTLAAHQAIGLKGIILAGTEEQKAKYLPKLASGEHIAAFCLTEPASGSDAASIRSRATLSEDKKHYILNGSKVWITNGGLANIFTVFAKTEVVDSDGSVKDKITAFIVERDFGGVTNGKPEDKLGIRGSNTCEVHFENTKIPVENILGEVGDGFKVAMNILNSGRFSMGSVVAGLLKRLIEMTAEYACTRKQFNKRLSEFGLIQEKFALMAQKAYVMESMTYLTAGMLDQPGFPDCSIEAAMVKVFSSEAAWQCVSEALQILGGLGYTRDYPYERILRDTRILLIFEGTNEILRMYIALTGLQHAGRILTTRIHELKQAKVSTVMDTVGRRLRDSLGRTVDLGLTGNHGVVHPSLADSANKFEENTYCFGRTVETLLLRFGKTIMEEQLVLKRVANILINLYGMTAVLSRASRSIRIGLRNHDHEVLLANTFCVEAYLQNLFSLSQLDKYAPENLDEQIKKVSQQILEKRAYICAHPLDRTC
UniProt Q9BRQ8, sequence (Q9BRQ8 whole entry, looked up): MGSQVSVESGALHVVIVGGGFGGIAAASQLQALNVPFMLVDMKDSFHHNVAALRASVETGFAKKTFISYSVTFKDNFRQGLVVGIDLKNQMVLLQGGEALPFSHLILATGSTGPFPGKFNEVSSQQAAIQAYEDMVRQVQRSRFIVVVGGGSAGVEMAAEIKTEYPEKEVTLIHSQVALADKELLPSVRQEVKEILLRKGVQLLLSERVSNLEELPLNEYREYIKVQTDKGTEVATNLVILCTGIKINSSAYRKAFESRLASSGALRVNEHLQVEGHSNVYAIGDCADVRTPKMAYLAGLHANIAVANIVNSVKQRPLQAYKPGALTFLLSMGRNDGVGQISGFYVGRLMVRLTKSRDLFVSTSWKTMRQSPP
UniProt P54709, sequence (P54709 whole entry, looked up): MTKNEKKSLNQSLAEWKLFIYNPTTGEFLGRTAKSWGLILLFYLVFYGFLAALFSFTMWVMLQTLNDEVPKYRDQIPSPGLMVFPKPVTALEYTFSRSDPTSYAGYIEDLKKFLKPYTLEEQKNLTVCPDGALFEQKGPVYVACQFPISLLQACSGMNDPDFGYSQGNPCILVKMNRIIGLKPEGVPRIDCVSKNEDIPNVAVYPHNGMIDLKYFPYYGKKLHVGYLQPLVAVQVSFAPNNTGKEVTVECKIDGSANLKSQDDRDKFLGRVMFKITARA

Target | log2 fold change
ARGLU1 (UniProt Q9NWB6) | 0.025 (inactive)
AP4S1 (UniProt Q9Y587) | 0.126 (inactive)
ACTR1B (UniProt P42025) | -0.026 (inactive)
ALG11 (UniProt Q2TAA5) | 0.036 (inactive)
AKR1C2 (UniProt P52895) | 0.097 (inactive)
ATG9A (UniProt Q7Z3C6) | -0.014 (inactive)
ADH5 (UniProt P11766) | 0.008 (inactive)
AAR2 (UniProt Q9Y312) | 0.042 (inactive)
APPL1 (UniProt Q9UKG1) | 0.018 (inactive)
ACAD9 (UniProt Q9H845) | -0.017 (inactive)
ACOX3 (UniProt O15254) | -0.037 (inactive)
ALDH2 (UniProt P05091) | 0.055 (inactive)
ARL1 (UniProt P40616) | 0.03 (inactive)
AGAP3 isoform 4 (UniProt Q96P47) | -0.02 (inactive)
ATP1B3 (UniProt P54709) | -0.034 (inactive)
ATP6AP1 (UniProt Q15904) | 0.025 (inactive)
ACSL1 (UniProt P33121) | 0.038 (inactive)
ALDH9A1 isoform 3 (UniProt P49189) | 0.001 (inactive)
BOP1 (UniProt Q14137) | 0.054 (inactive)
ATF7 isoform 6 (UniProt P17544) | 0.03 (inactive)
ATP6V1F isoform 2 (UniProt Q16864) | 0.036 (inactive)
BTAF1 (UniProt O14981) | -0.004 (inactive)
AIFM2 (UniProt Q9BRQ8) | 0.097 (inactive)
